From PubChem BioAssay AID1851 (National Center for Advancing Translational Sciences (NCATS), 2009)
Among all 16,000 compounds or so, about 4,000 (25%) were called active. Inconclusive results (about 26%) are left out. Not all results are given here. Unmarked numbers belong to inactive results. Calls come from the whole dose curve; as a rule, active = well fitted curve in the direction sought with a large enough effect; inconclusive = small, poorly fitted or top-dose-only effect, or effect the other way; inactive = no such curve, though single readings can be large or run the other way.

target: Cytochrome P450 2C9 (Homo sapiens) (UniProt P11712); experiment: Cytochrome panel assay with activity outcomes; conditions: recombinant CYP, pro-luciferin dealkylation, luminescence, p450-cyp2c9; series mostly up to 57.1 µM; activity, negative = inhibition: at the top concentration
Sequence (P11712 whole entry, looked up): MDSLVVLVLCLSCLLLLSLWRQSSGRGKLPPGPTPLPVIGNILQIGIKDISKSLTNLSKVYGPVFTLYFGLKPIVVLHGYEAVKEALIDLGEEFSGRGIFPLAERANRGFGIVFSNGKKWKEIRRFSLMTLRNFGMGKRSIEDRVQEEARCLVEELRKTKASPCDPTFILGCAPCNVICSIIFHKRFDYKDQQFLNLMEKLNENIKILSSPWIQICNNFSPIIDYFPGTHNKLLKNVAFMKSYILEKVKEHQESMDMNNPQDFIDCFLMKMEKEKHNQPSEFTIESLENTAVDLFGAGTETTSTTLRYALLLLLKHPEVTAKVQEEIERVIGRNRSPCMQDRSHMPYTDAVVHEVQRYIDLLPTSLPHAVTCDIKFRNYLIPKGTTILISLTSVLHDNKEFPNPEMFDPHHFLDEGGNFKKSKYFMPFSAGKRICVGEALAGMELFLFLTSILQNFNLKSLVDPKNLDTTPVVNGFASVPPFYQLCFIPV
% is set by controls: 0 for no effect and ±100 for the full control effect.

Row | SMILES | activity, negative = inhibition | AC50
1 | CN(C)c1ncc2ncc(=O)n(CCc3ccccc3)c2n1 |  | 6.31 µM (active)
2 | CS(=O)(=O)N1CCN(c2ccc([N+](=O)[O-])c(NCc3ccccc3)c2)CC1 |  | 12.6 µM (active)
3 | O=c1c(-c2cc(F)cc(F)c2)nc2cnc(N3CCNCC3)nc2n1Cc1cccs1 |  | 3.98 µM (active)
4 | CC(=O)COC(=O)CCc1nc2ccccc2[nH]c1=O | -22.1% | 
5 | O=C(O)c1c(Cl)c(Cl)c(Cl)c(Cl)c1C(=O)Nc1ccc2cn[nH]c2c1 |  | 0.0794 µM (active)
6 | C(=N\n1cnnc1)/c1cccn1-c1ccccc1 |  | 5.01 µM (active)
7 | O=C(Nc1cccc(F)c1)Nc1ccccn1 |  | 25.1 µM (active)
8 | CCCN1C(=O)C2(/C(=C(\O)c3ccc4c(c3)OCCO4)C(=O)C(=O)N2CCCOC)c2ccccc21 (configuration not stated) | -25% | 
9 | Cc1nc2ncnn2c(C)c1CCC(=O)N1CCN(C(=O)c2ccco2)CC1 | -6.62% | 
10 | CCN1C(=O)[C@H]2[C@H]3[C@H](O)[C@H](O)C/C(=N/OC[C@@H](O)COCc4ccco4)[C@H]3CC[C@@H]2C1=O | 1.57% [at 11.4 µM] | 
11 | NNS(=O)(=O)c1cc(C(=O)O)cc(C(=O)O)c1 | -5.43% [at 11.4 µM] | 
12 | CN(C)c1ccc(NC(=O)c2cccc(N3C(=O)C4C5C=CC(C5)C4C3=O)c2)cc1 (configuration not stated) | -25.2% | 
13 | O=C(O)c1cccnc1C(=O)O | 1.96% | 
14 | N#Cc1cccc(NC(=O)N2CCCC3(CCN(C(=O)c4cc(C(F)(F)F)cc(C(F)(F)F)c4)CC3)C2)c1 | 1.82% | 
15 | Cc1nn(C(C)C(=O)Nc2ccc(Cl)cn2)c(C)c1[N+](=O)[O-] (configuration not stated) |  | 14.1 µM (active)
16 | O=c1c2ccccc2ncn1CCCSc1ccccc1 |  | 14.1 µM (active)
17 | O=C(CSc1nc2ccccc2s1)N1c2ccccc2Sc2ccccc21 |  | 1.12 µM (active)
18 | CCC(C)(C)n1nnnc1C(c1ccc(C)cc1)N1CCC(C)CC1 (configuration not stated) |  | 28.2 µM (active)
19 | CCCC[C@@H]1C[C@H]1C(NC(=O)c1ccco1)c1ccc(-c2ccccc2)cc1 (some centres not stated) |  | 3.16 µM (active)
20 | COC(=O)C/C=C\[C@@H](C)[C@@H](/C=N\O[C@@H](C)c1cn([C@H](CO)Cc2ccccc2)nn1)NS(=O)(=O)c1ccc(C)cc1 | -29.2% [at 11.4 µM] | 
21 | CCOC(=O)N/N=C1/C[C@@H](O)[C@@H](O)[C@@H]2[C@@H]3C(=O)N(Cc4ccccc4)C(=O)[C@H]3CC[C@H]12 | -12.9% [at 11.4 µM] | 
22 | O=S(=O)(c1ccccc1)N1CCC2(CC1)CN(Cc1ccccc1)C2 |  | inactive
23 | COc1ccc(C(O)c2nccn2Cc2ccccc2)cc1 (configuration not stated) | -11.9% | 
24 | CC12CCC(C(=O)O)(C/C1=N\O)C2(C)C (configuration not stated) | 1.31% | 
25 | COc1ccccc1CN1CCC2(CC1)CCN(C(=O)c1c(C)noc1C)CC2 | -3.96% | 

Row | SMILES | activity, negative = inhibition | AC50
26 | COc1ccc(CNc2ncnc3ccc(-c4cccnc4)cc23)c(OC)c1 | -24.5% [at 2.29 µM] | 
27 | Cc1cc(C)n(CC(=O)N/N=C/c2ccco2)n1 | 16.2% | 
28 | O=S(=O)(c1ccccc1)N1CCN(c2cc(-c3ccccc3)nc3ncnn23)CC1 |  | 12.6 µM (active)
29 | CN(C)CC/C=C1\c2ccccc2COc2ccccc21 |  | inactive
30 | CC(C)CO/N=C1/[C@H]2O[C@@H]2[C@@H](O)[C@H]2[C@H]1CCn1c(=O)n(C)c(=O)n12 | -1.24% [at 11.4 µM] | 
31 | Cc1cccc(CCNc2nc3ccccc3n3nnnc23)c1 | -13.9% | 
32 | CN(C)C[C@H]1CCC[C@@H](CN(C)C)C1=O | 1.9% [at 11.4 µM] | 
33 | NC(N)=NC(N)=Nc1c(F)c(F)c(F)c(F)c1F | 0.138% [at 11.4 µM] | 
34 | CN1C(=O)C[C@H](c2ccccc2)C1=O | -24.7% [at 25.6 µM] | 
35 | COc1cccc(-c2cncnc2N(C)Cc2ccco2)c1 | -5.51% [at 2.29 µM] | 
36 | CN(C)Cc1ccccc1-c1cncnc1NCc1cccs1 | -10.6% [at 2.29 µM] | 
37 | Cc1cccc(C(=O)NC2CCN(C(=O)N3CCOCC3)CC2)c1 | -27% | 
38 | O=C(Oc1ccccc1)N1CCC[C@@]2(CCN(c3ncccn3)C2)C1 |  | 10 µM (active)
39 | COc1ccccc1-c1cncnc1Nc1ccc(F)cc1 | -21.5% [at 2.29 µM] | 
40 | O=C(O)CCc1nc(-c2ccccc2-n2cccc2)no1 | -3.02% [at 11.4 µM] | 
41 | CC(=O)N(O)CCCCCNC(=O)CCC(=O)N(O)CCCCCNC(=O)CCC(=O)N(O)CCCCCN | -3.39% [at 25.6 µM] | 
42 | COc1ccc(Oc2ncc3nc(-c4cccs4)c(=O)n(Cc4cccc(OC)c4)c3n2)cc1 |  | 1 µM (active)
43 | Nc1nc(-c2cc(-c3cccc4ccccc34)nc(N)n2)cc(-c2cccc3ccccc23)n1 | 10.6% [at 11.4 µM] | 
44 | FC(F)(F)c1ccccc1-c1ccc2ncnc(NC3CC3)c2c1 | -6.68% [at 2.29 µM] | 
45 | Cc1ccc(-c2nnc(C)c(N3CC(C)OC(C)C3)n2)cc1 (configuration not stated) |  | 17.8 µM (active)
46 | CCSc1nnc(NC(=O)COc2ccc3ccccc3c2)s1 |  | 0.224 µM (active)
47 | COc1ccc(-c2nc(N)c3ncn([C@H]4O[C@@H](CO)[C@@H](O)[C@@H]4O)c3n2)cc1 | 8.82% [at 11.4 µM] | 
48 | Cc1cc(NC(=O)C2C3C(=O)N(Cc4ccc(Cl)cc4)C(C(=O)NC(C)(C)C)C34C=CC2(C)O4)no1 (configuration not stated) | -51.8% | 
49 | CCN(CC)CCN1C(=O)c2cccc3cc(N)cc(c23)C1=O | 13.4% [at 11.4 µM] | 
50 | CCOC(=O)CCCNC(=O)CCCNC(=O)C(c1ccccc1)c1ccccc1 | -21.3% | 

Row | SMILES | activity, negative = inhibition | AC50
51 | CCOC(=O)C1CCCN(S(=O)(=O)c2ccccc2)C1 (configuration not stated) | 29.1% | 
52 | COc1ccc(-c2cc(C(=O)Nc3nc4c(C)cccc4s3)c3ccccc3n2)cc1OC |  | 2.51 µM (active)
53 | COc1ccc(/C=C2\OC(=O)c3c(OC)cccc32)cc1OC | -28.5% | 
54 | O=c1[nH]c(SCc2cccc([N+](=O)[O-])c2)nc2nc[nH]c12 | 4.13% [at 11.4 µM] | 
55 | CN(C)c1ccc(NC(=O)CSc2nc(N)c(C(=O)Nc3ccc(N(C)C)cc3)s2)cc1 |  | 2.82 µM (active)
56 | NC(=O)c1ccc(-c2nc(-c3ccc4c(c3)OCO4)c(-c3ccccn3)[nH]2)cc1 | -18.5% | 
57 | O=C(c1csnn1)N1CCC2(CC1)CN(c1ccccc1)C2 | -11.7% | 
58 | COc1cc2c3cc1Oc1cc(ccc1O)C[C@@H]1c4c(cc(OC)c(O)c4Oc4ccc(cc4)C[C@H]3[N+](C)(C)CC2)CC[N+]1(C)C | 4.34% [at 11.4 µM] | 
59 | c1ccc(CCc2cccnc2)nc1 | -6.59% [at 11.4 µM] | 
60 | c1ccc2c(c1)oc1c(NCCCn3ccnc3)ncnc12 |  | 0.447 µM (active)
61 | CC(=O)N1CCC2(CC1)CCN(c1cccc(-c3ccccc3)c1)CC2 | -15% | 
62 | c1ccc(-c2cccc(N3CCC4(CCNCC4)CC3)c2)cc1 | -3.68% | 
63 | O=C(Nc1cnc2ccccc2c1)c1cccc(-n2cnnn2)c1 | -14.6% | 
64 | COCC(=O)N(C)c1nnc(-c2ccc([N+](=O)[O-])cc2)s1 | -27.4% | 
65 | O=c1cc(-c2ccccc2)oc2cc(O)c(O)c(O)c12 | 3.94% | 
66 | CCCCc1nc(SCC(=O)Nc2ncccn2)n[nH]1 | -1.7% | 
67 | Cc1ccc(S(=O)(=O)NC(=O)CSc2nc3ccccc3s2)cc1 |  | 2.51 µM (active)
68 | CCOC(=O)n1c(=O)n(Cc2ccccc2Cl)c2ccccc21 |  | 8.91 µM (active)
69 | CC(C)Cn1cnc2c(SCc3ccccn3)nc(N)nc21 | 0.334% [at 11.4 µM] | 
70 | CC(CO)(CO)Nc1ncnc2ccccc12 | 15.3% [at 11.4 µM] | 
71 | O=C(O)[C@H]1C[C@@H](CP(=O)(O)O)CCN1 | -28.6% | 
72 | CCNc1ncc2nc(C)c(=O)n(Cc3ccc(F)cc3)c2n1 | 18.9% | 
73 | Cc1c(C=O)c2ccccn2c1C(=O)c1ccncc1 |  | 7.94 µM (active)
74 | CCN1C(=O)[C@H]2[C@H]3[C@H](O)[C@H](O)C/C(=N/OC[C@@H](C)[C@H](OCc4ccccc4)C(C)C)[C@@H]3CC[C@@H]2C1=O | 19.1% [at 11.4 µM] | 
75 | Cc1ccc(-c2cc(-c3nnc(SCC(=O)NC(C)C(C)C)n3N)c3ccccc3n2)cc1 (configuration not stated) |  | 1.12 µM (active)

Row | SMILES | activity, negative = inhibition | AC50
76 | Cc1cnc(CNc2cc(-c3cccnc3)ncn2)cn1 | 6.31% [at 2.29 µM] | 
77 | CN1CCN(c2ncc3nc(-c4ccc(F)cc4)c(=O)n(C4CC4)c3n2)CC1 |  | 12.6 µM (active)
78 | O=C(COc1ccc(/C=N/NC(=O)c2ccccc2)cc1)Nc1ccc([N+](=O)[O-])cc1 | -5.73% | 
79 | CCC(C)C(NC(=O)OCc1ccccc1)C(=O)OCN1C(=O)c2ccccc2C1=O (configuration not stated) |  | 12.6 µM (active)
80 | c1ccc2c(NCCN3CCOCC3)nc(-c3ccoc3)nc2c1 | -0.137% [at 2.29 µM] | 
81 | Cc1sc2ccccc2[n+]1CCC(C)S(=O)(=O)[O-] (configuration not stated) |  | inactive
82 | COc1cc2nc(N3CCN(C(=O)OCc4ccccc4)[C@H](C(=O)NC(C)(C)C)C3)nc(N)c2cc1OC | -9.68% | 
83 | Cc1ccc2nc(NC(=O)COC(=O)CSc3nc(C)cc(C)n3)sc2c1 |  | 3.98 µM (active)
84 | CN1CCN(c2ncncc2-c2ccc(C(=O)N(C)C)cc2)CC1 | 16.3% [at 2.29 µM] | 
85 | COc1cc(S(C)=O)ccc1-c1nc2ncccc2[nH]1 (configuration not stated) | -9.95% [at 25.6 µM] | 
86 | N#C/C(=C\Nc1ccccn1)C(=O)c1ccco1 |  | 3.16 µM (active)
87 | Cc1ccc(NC(=S)/C(=C(\[O-])c2ccc(C)c([N+](=O)[O-])c2)[n+]2ccccc2)cc1C | -13.7% | 
88 | CN(C)c1ncc2nc(CCc3ccccc3)c(=O)n(CCC#N)c2n1 |  | 15.8 µM (active)
89 | COc1ccc(O[C@H]2C=C[C@@H](c3ccccc3)O[C@@H]2CO/N=C(\C)CCN2CCc3nc(-c4ccccc4)c(-c4ccccc4)cc3C2)cc1 | -13.6% [at 11.4 µM] | 
90 | Cc1nccn1C[C@@H]1CCc2c(c3ccccc3n2C)C1=O | 12.3% [at 25.6 µM] | 
91 | CCc1cccc(CC)c1NC(=O)CN(CC(=O)O)CC(=O)O | 29.9% [at 25.6 µM] | 
92 | COc1ccc(-c2cc(C(F)(F)F)nc(N3CCN(C)CC3)n2)cc1OC | -22.7% | 
93 | c1ccc2c(Nc3ccncc3)nc(-c3ccoc3)nc2c1 | -11.6% [at 2.29 µM] | 
94 | O=[N+]([O-])c1cc(Cl)cc2c1nc(NCCO)c1ccccc12 | -0.585% [at 11.4 µM] | 
95 | CCCCCCN1Cc2ccccc2C1 | 4.38% | 
96 | Cc1nc2cnc(Oc3ccccc3)nc2n(Cc2cccs2)c1=O |  | 25.1 µM (active)
97 | CC1=c2c(oc3cc(O)c(Nc4c(C)cc(O)cc4O)c(C)c23)=CC(=O)C1=Nc1c(C)cc(O)cc1O |  | 3.16 µM (active)
